PubChem BioAssay (EPA / NIEHS)
The source made the active and inactive calls. Rule for the calls: active = hit-call score of the fitted dose curve at least 0.9, where 1 is the maximum; inactive = score below 0.9.

These compounds were tested on Early growth response protein 1 (EGR1) transcription factor, EGR1 (gene 1958) (assay: LTEA_HepaRG_EGR1: Life Technologies and Expression Analysis (LTEA) Assay for Early growth response protein 1 (EGR1) transcription factor using HepaRG (AID 2283490)). Details: mRNA level, 48 h; actives raise or lower the signal.
Procedure: LTEA_HepaRG is a cell based, multiplexed-readout assay that uses HepaRG, a human liver cell line, with measurements taken at 48 hours after chemical dosing on a 96-well plate.LTEA_HepaRG_EGR1 is one of 102 assay component(s) measured in the LTEA HepaRG cell culture assay. It is a marker of Cell proliferation, survival, death.Data from the assay component LTEA_HepaRG_EGR1 was analyzed into 1 endpoint. This assay endpoint, LTEA_HepaRG_EGR1, was analyzed with bidirectional fitting relative to DMSO as the negative control and baseline of activity. Using a type of inducible reporter, measures of mRNA induction for gain or loss-of-signal activity can be used to understand regulation of transcription factor activity. To generalize the intended target to other relatable targets, this assay endpoint is annotated to the dna binding intended target family, where the subfamily is zinc finger.
A total of 1060 chemcials from the ToxCast library were tested in eight-point concentration-response experiments. Cell culture and cytotoxicity assays were conducted at Thermo Fisher Scientific's Custom Services facility (Madison, WI). A single lot of human HepaRG cells (Thermo Fisher Scientific, Frederick, MD) was used for the cell culture experiments. 96-well format collagen type I coated plates of human HepaRG cells were prepared using established methods. Briefly, cryopreserved HepaRG cells were thawed, plated at a density of approximately 100,000 cells/well in HepaRG Thaw, Plate, and General Purpose media (HPRG770, Thermo Fisher Scientific), and incubated for 48 hours. 0.5% DMSO was selected as vehicle control to balance the requisite need of DMSO in HepaRG cultures to maintain differentiation (for example, baseline metabolism, proportions of hepatocytes vs. cholangiocytes), while enabling further hepatic receptor pathway activation (for example, PXR and CAR) in response to chemical exposure. 48 hours after plating, the culture medium was replaced with HepaRG Serum-Free Incudtion Media. Cells were exposed to each test chemical in duplicate and maintained in CO2 incubators for another 48 hours. Chemical plates were thawed to room temperature and 200x concentrations of treatment groups were prepared. 8-point conentration-reponse curves were made with the highest exposure at 100 uM, followed by half-log dilutions, all in 0.5% DMSO. Each test plate contained variouse controls, induction positive controls (1mM phenobarbital), cytotoxicity positive controls ([…] aflatoxin B1), vehicle controls (0.5% DMSO), and total lysis controls (0.5% DMSO). Cell morphology images were taken using an Essen IncuCyte FLR automated microscope, with six 96-well plates imaged in about 24 minutes. Images were captured and exported and JPEG files. Spent culture media was transfered to black-well plates for the LDH assay, and remaining media was sorted at -80 C for later use. Cells were treated with RLT buffer and frozen until shipped for gene expression analysis. Total RNA was isolated from the cell suspension in 75 uL of Buffer RLT (Qiagen, Germantown, MD 20874) by Quintiles/Expression Analysis (Durham, NC) using a custom isolation procedure. Total RNA from each plate well was transferred to a preamplification plate. Fluidigm's 96.96 Dynamic ArrayTM (Fluidigm, Amsterdam, the Netherlands) technology was used for gene expression analyses by quantitative reverse transcription polymerase chain reaction (qRT-PCR, performed by Quintiles/Expression Analysis, Durham, NC)89. Standard TaqManTM Assays (Applied Biosystems/ThermoFisher Scientific, Foster City, CA) were used to assess the expression of 93 genes selected based on their selectivity and sensitivity to important hepatic receptors known to be modulated by environmental chemicals; importance in human hepatocyte functionality; and hepatotoxicity. […]
CO[C@@H]1[C@H](OC(=O)NC(=O)CCl)CC[C@]2(CO2)[C@H]1[C@@]1(C)O[C@@H]1CC=C(C)C was tested, and the outcome was “inactive”. In the case of CCN(CC)CCO, the outcome is reported as “inactive”. With Clc1ccc(C(c2ccc(Cl)cc2)C(Cl)Cl)cc1 the outcome was “inactive”. In the case of CN(C)c1ccc(C(=O)c2ccc(N(C)C)cc2)cc1, the outcome is reported as “inactive”. In the case of Nc1ccc(Cc2ccc(N)cc2)cc1, the outcome is reported as “inactive”. For Cn1cc(-c2ccccc2)c(=O)c(-c2cccc(C(F)(F)F)c2)c1, the outcome was “inactive”. For Clc1ccccc1Cl, the outcome was “inactive”. With c1ccc(N=Nc2ccccc2)cc1 the outcome was “inactive”. With Cc1ccc(N)cc1 the outcome was “inactive”. For O=P(OCCCl)(OCCCl)OCCCl, the outcome was “inactive”. For Oc1ccccc1Cl, the outcome was “inactive”. With Nc1ccc([N+](=O)[O-])cc1 the outcome was “inactive”. With CN(C)C(=O)Nc1ccc(Cl)cc1 the outcome was “inactive”. In the case of COC(=O)Nc1nc2ccccc2[nH]1, the outcome is reported as “inactive”. O=C(N[C@H](c1ccccc1)[C@@H]1CN2CCC1CC2)c1c(Cl)ccc(C(F)(F)F)c1Cl was tested, and the AC50 was 87.5 µM (active). For CS(=O)(=O)NC(=O)c1cc(Oc2ccc(C(F)(F)F)cc2Cl)ccc1[N+](=O)[O-], the outcome was “inactive”. For CCCCC(CC)COC(=O)c1ccc(C(=O)OCC(CC)CCCC)c(C(=O)OCC(CC)CCCC)c1 (stereo not given), the outcome was “inactive”. For COc1cc(C=O)cc2c1[C@H](COC(N)=O)[C@]1(OC(C)=O)ON2C[C@H]2[C@@H]1N2C(C)=O, the AC50 was 88.8 µM (active). In the case of CC(C)(O)c1cnn2c(-c3ccc(F)c(-c4c(F)cccc4C#N)c3)cnc2n1, the outcome is reported as “inactive”. With OCCCBr the outcome was “inactive”. CC(C)(C)OOC(=O)c1ccccc1 was tested, and the outcome was “inactive”. O=C(Oc1ccc(Br)cc1)N1CCN2CCC1CC2 was tested, and the outcome was “inactive”. For C=CCc1ccc2c(c1)OCO2, the outcome was “inactive”. With O=Cc1ccco1 the outcome was “inactive”. Brc1ccc(Oc2ccccc2)cc1 was tested, and the outcome was “inactive”. In the case of N#CC(Br)(Br)C(N)=O, the outcome is reported as “inactive”. In the case of [Cl-].[Cl-].[Hg+2], the outcome is reported as “inactive”. Cc1cc(N=Nc2ccccc2C)ccc1N was tested, and the outcome was “inactive”. In the case of Cc1ccc(N=C=O)cc1N=C=O, the AC50 is reported as 50 µM (active). With CN(C)c1ccccc1 the outcome was “inactive”. With [As]#[In] the outcome was “inactive”. In the case of CCCCCOC(=O)c1ccccc1C(=O)OCCCCC, the outcome is reported as “inactive”. In the case of CCNS(=O)(=O)C(F)(F)C(F)(F)C(F)(F)C(F)(F)C(F)(F)C(F)(F)C(F)(F)C(F)(F)F, the AC50 is reported as 35.6 µM (active). For Clc1ccc(C(c2ccc(Cl)cc2)C(Cl)(Cl)Cl)cc1, the outcome was “inactive”. With CC(O)CCO (stereo not given) the outcome was “inactive”. With Nc1ccc(N=Nc2ccccc2)cc1 the AC50 was 29.4 µM (active). With CN(C)[C@@H]1C(=O)C(C(N)=O)=C(O)[C@@]2(O)C(=O)C3=C(O)c4c(O)cccc4[C@@](C)(O)[C@H]3C[C@@H]12 the outcome was “inactive”. For O=C(Nc1ccccc1)c1ccccc1I, the outcome was “inactive”. With CC(C)(C)C(O)(CCc1ccc(Cl)cc1)Cn1cncn1 (stereo not given) the AC50 was 90.1 µM (active). With C1=Cc2cccc3cccc1c23 the outcome was “inactive”.
